These results are taken from the supplement of paper PMC6555819.

What all share (assay): PBM binding z-score (relative to random genomic background probes); higher = stronger binding; sequences stand for … in GC…GCGATTGACAGCGTAGAATGAAGG
Assay [1] relates to FXR:RXRa (NR concentration 270 nM, RXRa partner concentration 90 nM). The essentials:
(§1)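 Antibodies against each partner of ligand-free nuclear receptor dimers (one per run) detected binding on custom Agilent 4×180K protein-binding microarrays after 1 h incubation. The double-stranded probes had 34-nt variable regions carrying direct-repeat seeds, single-nucleotide variants, half-site ablations and random human genomic background sequences. Binding z-scores, from regression-normalized fluorescence, use the random background probes as reference.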

Assay [2] deals with LXRa:RXRa (NR concentration 270 nM, RXRa partner concentration 90 nM). The essentials: as §1
In assay [3] the test system is LXRa homodimer (NR concentration 270 nM). The essentials: as §1
The test system of assay [4] is LXRb:RXRa (NR concentration 270 nM, RXRa partner concentration 90 nM). In short, it runs like this: as §1
For assay [5], the system named is LXRb homodimer (NR concentration 270 nM). The essentials: as §1
Assay [6] concerns PPARa:RXRa (NR concentration 270 nM, RXRa partner concentration 90 nM). In short, it runs like this:
as §1

Assay [7] deals with PPARg:RXRa (NR concentration 180 nM, RXRa partner concentration 90 nM). In short, it runs like this: as §1
For assay [8], the system named is PPARg:RXRa 270nM:90nM, anti-RXR (NR concentration 270 nM, RXRa partner concentration 90 nM). In short, it runs like this: as §1
Assay [9] concerns PPARg:RXRa 30nM:10nM, anti-RXR (NR concentration 30 nM, RXRa partner concentration 10 nM). The essentials: as §1
Assay [10] relates to PPARg:RXRa 90nM:30nM, anti-RXR (NR concentration 90 nM, RXRa partner concentration 30 nM). The essentials: as §1
The test system of assay [11] is PPARg:RXRa DBDmut IVT, anti-RXR (DBD mutation: RXRa K156A/R161A, NR concentration 270 nM, RXRa partner concentration 90 nM). In short, it runs like this:
as §1

Assay [12] has as its system PPARg:RXRa IVT, anti-PPARg (NR concentration 270 nM, RXRa partner concentration 90 nM). The essentials:
as §1

Assay [13] concerns PPARg DBDmut:RXRa IVT, anti-PPARg (DBD mutation: PPARg1 K132A/R137A, NR concentration 270 nM, RXRa partner concentration 90 nM). In short, it runs like this:
as §1

The test system of assay [14] is PPARg DBDmut IVT, anti-PPARg (DBD mutation: PPARg1 K132A/R137A, NR concentration 270 nM). The essentials: as §1
Assay [15] concerns PPARg homodimer (NR concentration 180 nM). The essentials: as §1
The test system of assay [16] is PXR:RXRa (NR concentration 270 nM, RXRa partner concentration 90 nM). The essentials:
as §1

Assay [17] concerns PXR homodimer (NR concentration 270 nM). The essentials:
as §1

The subject of assay [18] is RARa:RXR (NR concentration 270 nM, RXRa partner concentration 90 nM). The essentials: as §1
Assay [19] has as its system RARa homodimer (NR concentration 270 nM). In short, it runs like this:
as §1

The test system of assay [20] is RARb:RXRa (NR concentration 270 nM, RXRa partner concentration 90 nM). In short, it runs like this: as §1

CCTACTGGGCCAAAAAGGTCATTCATGCCGATAA: the PBM binding z-score in assay [1] was 3.81; in assay [2], 4.85; in [3], 4.27; in assay [4] it was 4.54; in assay [5] it was 0.914; in assay [6] it was 4.85. Further, the PBM binding z-score is 3.37 in assay [7]; 4.13 in [8]; 1.87 in [9]; 3.58 in [10]; 3.69 in [11]; 3.97 in assay [12]. In addition, the PBM binding z-score in assay [13] was -0.431; in assay [14], 0.123; in assay [15] it was 4.57; in assay [16] it was 5.41; in assay [17], 4.84; in assay [18] it was 5.86. Besides, the PBM binding z-score in [19] is 2.12; in [20], 4.22.
Consider ATCTTTAGGTAAGACTCAGTTCAGTGAAGAACGC, for which the PBM binding z-score in assay [1] was 0.459; in assay [2], 0.502; in assay [3], 0.392; in [4] it was 0.259; in [5], 0.931; in [6], 0.478. Also, the PBM binding z-score is 0.122 in assay [7]; 0.267 in [8]; 0.146 in assay [9]; 0.0526 in assay [10]; 0.866 in assay [11]; 0.683 in [12]. For the same sequence, the PBM binding z-score in assay [13] is 1.19; in assay [14] it was 0.877; in assay [15], 0.751; in [16] it was 1.35; in assay [17], 1.56; in assay [18], 0.837. Also, the figures for the PBM binding z-score in assay [19] and in [20] were 1.14 and 0.585, respectively.
Regarding CCTCGGAGGACAACAGGAGGTCAGAGGTGCCAGA, the PBM binding z-score in assay [1] was 1.07; in assay [2] it was 1.95; in assay [3], 2.19; in assay [4], 1.34; in [5], -0.628; in assay [6], 2.04. Moreover, the PBM binding z-score in assay [7] was 1.1; in [8], 1.57; in assay [9], -0.13; in assay [10] it was 0.94; in assay [11], -0.227; in [12] it was 0.737. Moreover, the PBM binding z-score in assay [13] is -1.23; in assay [14], -1.03; in [15], 1.99; in assay [16] it was 2.36; in assay [17] it was 0.719; in assay [18], 2.6. For the same sequence, the results for the PBM binding z-score in assay [19] and in [20] were 0.638 and 3, respectively.
In the case of AGTCAAAGTTCATCTAGGTTACGTAAGATATGCT, the PBM binding z-score in assay [1] came out at 6.68; in [2], 6.16; in [3], 6.06; in [4] it was 3.95; in assay [5], 2.11; in assay [6] it was 4.96. The PBM binding z-score in assay [7] was 6.9; in assay [8], 6.6; in assay [9] it was 4.02; in assay [10] it was 5.95; in assay [11], 1.81; in [12], 4.48. Besides, the PBM binding z-score came to 1.59 in assay [13]; 1.1 in [14]; 2.63 in [15]; 5.66 in assay [16]; 10.7 in assay [17]; 4.25 in assay [18]. The values for the PBM binding z-score in assay [19] and in [20] were 1.94 and 4.99, respectively.
As for CCTTACAGGTCACTGACAGGTTATAGCATTTGGA, the PBM binding z-score in [1] was found to be 6.15; in assay [2], 4.93; in assay [3] it was 2.19; in assay [4] it was 3.88; in assay [5], 0.942; in assay [6], 5.23. Besides, the PBM binding z-score stood at 4.78 in assay [7]; 4.44 in assay [8]; 2.1 in [9]; 3.27 in assay [10]; 4.62 in assay [11]; 4.34 in [12]. The PBM binding z-score in [13] worked out at 1.33; in [14] it was 1.38; in assay [15], 3.27; in assay [16] it was 3.86; in [17] it was 0.606; in assay [18], 4.73. In addition, the PBM binding z-score in assay [19] was determined as 2.15; in [20], 4.67.
Turning to AGTCAAAGTTCACTAGGTAAGGTAAGATTCAGCT, the PBM binding z-score amounted to 5.15 in assay [1]; 4.75 in [2]; 3.2 in assay [3]; 3 in assay [4]; 1.19 in assay [5]; 4.4 in assay [6]. Besides, the PBM binding z-score in [7] is 6.73; in assay [8], 5.99; in assay [9], 3.11; in [10] it was 5.44; in assay [11] it was 1.79; in assay [12], 4.24. Further, the PBM binding z-score in assay [13] was 1.06; in assay [14], 0.795; in assay [15] it was 2.55; in assay [16] it was 3.83; in assay [17], 2.61; in [18], 3.3. The PBM binding z-score is 1.36 in assay [19] and 4.8 in assay [20].
